From PubChem BioAssay (Tox21)
Values without a mark were called inactive. Records with an inconclusive call do not appear. Entries that show only a call come without a potency. Calls of active or inactive are those of the source. Unless noted, calls follow the shape of the full dose curve.

Experiments:
[1] = Nuclear factor erythroid 2-related factor 2/antioxidant responsive element (Nrf2/ARE) small molecule agonists: qHTS cell viability counter screen in human keratinocytes (AID 1919968; active = well fitted curve in the direction sought with a large enough effect in the repeat runs; an effect the other way counts as inactive or inconclusive; also: nearly all actives have a fitted effect of over 55% in size; also: potency is read from the fitted curve at half-maximal effect)
Summary of the method: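 Viability counter-screen: KeratinoSens reporter cells, DMSO-delivered compounds, 23 h at 37 C, CellTiter-Fluor fluorescence.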

[2] = target: Gonadotropin-releasing hormone receptor (Homo sapiens) (UniProt P30968); test: Human gonadotropin-releasing hormone receptor (GnRHR) small molecule agonists, calcium flux assay in GnRHR-HEK293 cells (AID 1920063); also: nearly all actives have a fitted effect of over 35% in size
Chain of Gonadotropin-releasing hormone receptor (Homo sapiens) (P30968 whole entry, looked up): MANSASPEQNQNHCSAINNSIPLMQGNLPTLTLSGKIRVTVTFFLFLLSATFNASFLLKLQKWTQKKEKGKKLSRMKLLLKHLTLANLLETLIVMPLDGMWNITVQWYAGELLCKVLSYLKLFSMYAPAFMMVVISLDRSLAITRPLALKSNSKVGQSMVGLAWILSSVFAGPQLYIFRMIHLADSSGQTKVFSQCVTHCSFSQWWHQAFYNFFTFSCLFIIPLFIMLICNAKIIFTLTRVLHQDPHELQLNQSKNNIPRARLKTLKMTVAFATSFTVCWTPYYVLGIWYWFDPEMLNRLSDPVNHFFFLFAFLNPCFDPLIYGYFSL
Summary of the method: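 Tox21-format agonist screen using human GnRHR-expressing HEK293 cells and a fluorescent calcium dye; kinetic 3-min fluorescence reading after compound addition, 15-point concentration series run in triplicate.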

[3] = G protein-coupled receptor (GPCR) small molecule agonists, calcium flux assay: HEK293 wild type cell line counter screen (AID 1920065)
Summary of the method: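 In this agonist-mode screen, ATP is the positive control and DMSO the vehicle. Cells grow 18 h before a 1 h dye incubation at 37 C; signal is taken at Ex/Em 480/540 over 3 min.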

[4] = p53 small molecule agonists, cell-based qHTS assay with human liver microsomes: qHTS cell viability counter screen (AID 1963579); also: nearly all actives have a fitted effect of over 45% in size; also: potency is read from the fitted curve at half-maximal effect
Summary of the method: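 In this multiplexed counter screen, the reporter plates were subsequently treated with CellTiter-Glo so that cell viability, reflected by luminescence, could be recorded for p53RE-bla cells dosed 16 h with compounds under microsomal activation (HLM and NADPH).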

[5] = p53 small molecule agonists, cell-based qHTS assay with rat liver microsomes: qHTS cell viability counter screen (AID 1963580); also: nearly all actives have a fitted effect of over 45% in size
Summary of the method: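 Intracellular ATP, by CellTiter-Glo luminescence, defines viability. HCT-116 p53RE-bla cells, 4,000 per well, were compound-treated in the presence of rat liver microsomes and NADPH for 16 h at 37 C.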

[6] = target: Muscarinic acetylcholine receptor M1 (Homo sapiens) (UniProt P11229); test: Cholinergic receptor muscarinic 1 (CHRM1) small molecule agonists, cell-based qHTS assay (AID 1963589); also: nearly all actives have a fitted effect of over 35% in size
Chain of Muscarinic acetylcholine receptor M1 (Homo sapiens) (P11229 whole entry, looked up): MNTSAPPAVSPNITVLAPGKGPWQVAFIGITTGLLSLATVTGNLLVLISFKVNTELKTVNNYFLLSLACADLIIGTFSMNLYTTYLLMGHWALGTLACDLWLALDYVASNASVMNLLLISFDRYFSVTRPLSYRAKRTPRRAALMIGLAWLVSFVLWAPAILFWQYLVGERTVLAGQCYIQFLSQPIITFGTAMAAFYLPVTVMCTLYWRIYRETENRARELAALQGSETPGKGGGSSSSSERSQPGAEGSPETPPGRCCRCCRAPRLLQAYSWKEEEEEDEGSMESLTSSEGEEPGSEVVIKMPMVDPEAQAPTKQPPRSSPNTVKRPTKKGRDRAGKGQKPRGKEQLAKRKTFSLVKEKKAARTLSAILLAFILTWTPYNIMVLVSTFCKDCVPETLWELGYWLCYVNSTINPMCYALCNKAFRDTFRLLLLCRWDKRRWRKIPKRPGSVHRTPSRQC
Summary of the method: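 Stable CHRM1-CHO cells (human receptor) were incubated 18 h, dye-loaded for 1 h at 37 C and exposed to test compounds for agonist activity, with calcium-dependent fluorescence followed kinetically.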

[7] = target: KiSS-1 receptor (Homo sapiens) (UniProt Q969F8); test: Human kisspeptin (KISS1R) small molecule agonists, calcium flux assay in KISS1R-HEK293 cells (AID 1920064; active = well fitted curve in the direction sought with a large enough effect in the repeat runs; an effect the other way counts as inactive or inconclusive)
Chain of KiSS-1 receptor (Homo sapiens) (Q969F8 whole entry, looked up): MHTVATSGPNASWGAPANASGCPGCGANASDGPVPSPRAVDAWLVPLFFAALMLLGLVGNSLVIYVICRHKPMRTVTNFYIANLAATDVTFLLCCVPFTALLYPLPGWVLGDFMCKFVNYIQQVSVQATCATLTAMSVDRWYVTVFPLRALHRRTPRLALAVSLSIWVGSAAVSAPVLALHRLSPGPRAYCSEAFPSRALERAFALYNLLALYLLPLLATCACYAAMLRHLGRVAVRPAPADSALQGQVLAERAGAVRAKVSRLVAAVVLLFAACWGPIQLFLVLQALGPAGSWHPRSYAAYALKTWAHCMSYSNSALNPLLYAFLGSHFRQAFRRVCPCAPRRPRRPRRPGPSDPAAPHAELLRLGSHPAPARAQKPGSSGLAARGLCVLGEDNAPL
Summary of the method: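 Intracellular calcium mobilization in KISS1R-HEK293 cells was recorded by fluorescence (Ex/Em 480/540) for 3 min following compound addition to cells pre-loaded 1 h with calcium dye.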

[8] = p53 small molecule agonists, cell-based qHTS assay with human liver microsomes (AID 1963577);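 also: p53 response element beta-lactamase reporter cells with liver microsomes plus NADPH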
Summary of the method: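 16 h, 37 C exposure of p53RE-bla cells to compounds with human liver microsomes and NADPH (0.5 mg/mL final each); detection via LiveBLAzer mixture, 2 h dark at room temperature.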

[9] = p53 small molecule agonists, cell-based qHTS assay with rat liver microsomes (AID 1963578)
Summary of the method: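 With rat liver microsomes and NADPH present (0.5 mg/mL final each), p53RE-bla cells are treated with compound for 16 h at 37 C. LiveBLAzer detection mixture is then applied for 2 h at room temperature in the dark.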

[10] = p53 small molecule agonists, cell-based qHTS assay: qHTS cell viability counter screen (AID 1963581); also: nearly all actives have a fitted effect of over 45% in size
Summary of the method: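 Compounds are pinned onto HCT-116 p53RE-bla cells and left 16 h at 37 C. Following the reporter FRET read, ATP is quantified by CellTiter-Glo luminescence after 30 min at room temperature.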

[11] = target: 5-hydroxytryptamine receptor 2A (Homo sapiens) (UniProt P28223); test: 5-hydroxytryptamine receptor 2A (HTR2A) small molecule antagonists, cell-based qHTS assay (AID 1963586); also: nearly all actives have a fitted effect of over 45% in size; also: potency is read from the fitted curve at half-maximal effect
Chain of 5-hydroxytryptamine receptor 2A (Homo sapiens) (P28223 whole entry, looked up): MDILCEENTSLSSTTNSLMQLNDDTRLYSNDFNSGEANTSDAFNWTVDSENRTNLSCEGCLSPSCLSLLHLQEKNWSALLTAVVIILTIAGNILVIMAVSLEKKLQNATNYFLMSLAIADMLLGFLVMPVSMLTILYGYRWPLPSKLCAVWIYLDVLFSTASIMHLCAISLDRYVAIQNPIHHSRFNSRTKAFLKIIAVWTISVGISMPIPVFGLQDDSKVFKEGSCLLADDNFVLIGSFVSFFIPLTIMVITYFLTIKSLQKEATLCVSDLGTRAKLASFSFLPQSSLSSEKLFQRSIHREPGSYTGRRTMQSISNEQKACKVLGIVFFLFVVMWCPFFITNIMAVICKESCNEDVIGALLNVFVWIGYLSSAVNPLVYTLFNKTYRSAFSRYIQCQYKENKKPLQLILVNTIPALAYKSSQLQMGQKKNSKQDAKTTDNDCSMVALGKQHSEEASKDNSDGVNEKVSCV
Summary of the method: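 Antagonist-mode intracellular calcium assay: DOI (4 nM) added after 5 min compound pre-incubation at room temperature to dye-loaded HTR2A-CHO cells. Fluorescence followed for 3 min, sampled every second.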

[12] = target: 5-hydroxytryptamine receptor 2A (Homo sapiens) (UniProt P28223); test: 5-hydroxytryptamine receptor 2A (HTR2A) small molecule agonists, cell-based qHTS assay (AID 1963587); also: nearly all actives have a fitted effect of over 30% in size
Summary of the method: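 Kinetic calcium-flux fluorescence (2 min, 1 sec intervals) after compound addition in agonist mode. HTR2A-CHO cells were cultured 18 h, then dye-loaded 1 h at 37 C.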

[13] = target: Muscarinic acetylcholine receptor M1 (Homo sapiens) (UniProt P11229); test: Cholinergic receptor muscarinic 1 (CHRM1) small molecule antagonists, cell-based qHTS assay (AID 1963588); also: nearly all actives have a fitted effect of over 40% in size; also: potency is read from the fitted curve at half-maximal effect
Summary of the method: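 CHRM1-CHO calcium-flux assay, antagonist mode. Cells were seeded 18 h, dye-loaded 1 h at 37 C and given compound for 5 min at RT, then acetylcholine was added at 50nM. FDSS fluorescence was read 3 min; 15 concentrations, three runs.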

[14] = cAMP Responsive Elements (CRE) small molecule agonists, cell-based qHTS assay (AID 1963590)
Summary of the method: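 FRET-based beta-lactamase readout (LiveBLAzer B/G, 2 h RT) quantified CRE activation in HEK 293T CRE-bla cells after 3 h treatment with DMSO-dissolved compounds.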

[15] = cAMP Responsive Elements (CRE) small molecule antagonists, cell-based qHTS assay (AID 1963591; active = well fitted inhibition curve with a large enough effect in the signal ratio in the repeat runs, not every such curve was filed as active; the % refers to the signal ratio)
Summary of the method: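 qHTS in CRE-bla HEK 293T cells: compound in DMSO, then 0.25 uM NKH477 (final), 3 h at 37 °C/5% CO2; beta-lactamase FRET read-out after 2 h substrate incubation.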

[16] = target: Beta-2 adrenergic receptor (Homo sapiens) (UniProt P07550); test: Adrenergic beta2 receptor (ADRB2) small molecule antagonists, cell-based qHTS assay (AID 1963592); also: series mostly up to about 92 µM; nearly all actives have a fitted effect of over 50% in size
Chain of Beta-2 adrenergic receptor (Homo sapiens) (P07550 whole entry, looked up): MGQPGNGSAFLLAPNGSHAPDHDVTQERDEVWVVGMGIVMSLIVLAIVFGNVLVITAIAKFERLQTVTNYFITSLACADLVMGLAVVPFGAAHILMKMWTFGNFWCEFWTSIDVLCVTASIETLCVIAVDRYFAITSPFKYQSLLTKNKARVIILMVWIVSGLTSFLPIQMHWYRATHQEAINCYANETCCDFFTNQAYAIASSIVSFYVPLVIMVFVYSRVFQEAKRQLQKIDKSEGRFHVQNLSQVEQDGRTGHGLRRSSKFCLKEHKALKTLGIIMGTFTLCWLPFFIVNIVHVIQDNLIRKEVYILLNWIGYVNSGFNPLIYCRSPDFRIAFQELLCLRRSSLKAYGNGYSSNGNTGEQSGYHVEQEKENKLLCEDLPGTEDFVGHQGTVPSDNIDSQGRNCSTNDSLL
Summary of the method: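 Cells (CHO, stable ADRB2 overexpression) incubated 18-20hr at 37C; compounds added from DMSO; agonist mix (1nM isoproterenol, 100uM IBMX, 25uM Ro-20-1724) added; 0.5hr RT; d2-cAMP and anti-cAMP-cryptate added; 1hr RT; 665/615 nm read.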

[17] = target: D(2) dopamine receptor (Homo sapiens) (UniProt P14416); test: Dopamine D2 receptor (DRD2) small molecule agonists, cell-based qHTS assay (AID 1963594); also: nearly all actives have a fitted effect of over 35% in size
Chain of D(2) dopamine receptor (Homo sapiens) (P14416 whole entry, looked up): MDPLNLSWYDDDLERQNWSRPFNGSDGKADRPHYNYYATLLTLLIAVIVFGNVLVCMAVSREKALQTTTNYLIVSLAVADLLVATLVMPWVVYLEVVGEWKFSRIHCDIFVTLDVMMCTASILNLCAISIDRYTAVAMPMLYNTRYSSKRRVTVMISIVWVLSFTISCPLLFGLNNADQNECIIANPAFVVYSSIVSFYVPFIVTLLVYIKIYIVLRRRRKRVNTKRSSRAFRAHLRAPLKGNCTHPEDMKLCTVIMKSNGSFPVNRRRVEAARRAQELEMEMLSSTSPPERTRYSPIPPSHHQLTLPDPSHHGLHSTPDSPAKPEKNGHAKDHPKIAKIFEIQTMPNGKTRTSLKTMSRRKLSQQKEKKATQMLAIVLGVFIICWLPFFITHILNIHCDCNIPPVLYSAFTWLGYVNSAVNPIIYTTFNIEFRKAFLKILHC
Summary of the method: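 cAMP accumulation in DRD2-HEK293 cells measured by HTRF after 1 h detection; compounds added 10 min before NKH477 (200nM […]) forskolin-analogue stimulation, 30 min at room temperature, with Ro20-1724 present at 0.1 mM final.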

[18] = target: D(2) dopamine receptor (Homo sapiens) (UniProt P14416); test: Dopamine D2 receptor (DRD2) small molecule antagonists, cell-based qHTS assay (AID 1963595; active = well fitted inhibition curve with a large enough effect in the signal ratio in the repeat runs, with a control signal flat; the % refers to the signal ratio)
Summary of the method: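 Antagonism was scored as restored cAMP in HEK293-DRD2 cells. These cells were stimulated with 200 nM NKH477 and 12 nM quinpirole for 30 min at room temperature, in the presence of 0.1 mM Ro20-1724.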

[19] = target: Beta-2 adrenergic receptor (Homo sapiens) (UniProt P07550); test: Adrenergic beta2 receptor (ADRB2) small molecule agonists, cell-based qHTS assay (AID 1963593);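 also: CHO cells stably overexpressing human ADRB2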
Summary of the method: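 CHO cells stably over-expressing ADRB2 were plated overnight at 37C, then dosed with compounds plus a stimulation mix containing 100uM IBMX and 25uM Ro-20-1724 for 0.5hr at room temperature. cAMP was measured by HTRF competition, 1hr.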

[20] = p53 small molecule agonists, cell-based qHTS assay (AID 1963582; active = well fitted activation curve with a large enough effect in the signal ratio in the repeat runs, not every such curve was filed as active; the % refers to the signal ratio)
Summary of the method: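 Agonist activity was scored from beta-lactamase FRET fluorescence in p53RE-bla cells treated 16 h at 37 C with compounds in DMSO, substrate incubation being 2 h at room temperature.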

| SMILES | Potency [1] | Potency [2] | Potency [3] | Potency [4] | Potency [5] | Potency [6] | Potency [7] | Potency [8] | Potency [9] | Potency [10] | Potency [11] | Potency [12] | Potency [13] | Potency [14] | Potency [15] | Potency [16] | Potency [17] | Potency [18] | Potency [19] | Potency [20] |
| --- | --- | --- | --- | --- | --- | --- | --- | --- | --- | --- | --- | --- | --- | --- | --- | --- | --- | --- | --- | --- |
| CCCCC(CC)COC(=O)c1ccccc1C(=O)O (stereo not drawn) | inactive | inactive | inactive | inactive | inactive | inactive | – | – | – | – | – | – | – | – | – | – | – | – | – | – |
| O=[N+]([O-])c1cccc(C(F)(F)F)c1 | inactive | – | inactive | inactive | inactive | inactive | inactive | inactive | inactive | inactive | inactive | inactive | inactive | inactive | inactive | inactive | inactive | inactive | – | – |
| CC[C@H](C)COC(=O)/C=C/c1ccc(N=Cc2ccc(OC)cc2)cc1 | inactive | inactive | inactive | – | – | inactive | – | – | inactive | inactive | inactive | – | – | – | inactive | – | – | – | – | – |
| OC(CN1CCC(Cc2ccc(F)cc2)CC1)c1ccc(Cl)cc1 (stereo not drawn) | 29.8 µM (active) | – | inactive | inactive | inactive | inactive | inactive | inactive | inactive | inactive | 1.63 µM (active) | – | – | inactive | inactive | – | inactive | inactive | – | – |
| CCCC[N+](C)(CCCC)CCCC | inactive | inactive | inactive | inactive | inactive | inactive | – | – | – | inactive | inactive | inactive | inactive | inactive | – | inactive | inactive | inactive | inactive | – |
| CCCCCCCCCCOC(=O)c1ccccc1C(=O)OCCCCCCCC | inactive | – | inactive | inactive | inactive | inactive | inactive | inactive | inactive | inactive | inactive | – | – | inactive | – | inactive | inactive | inactive | – | inactive |
| CCOc1ccc2c(c1)C(C)CC(C)(C)N2 (stereo not drawn) | inactive | inactive | inactive | – | – | inactive | – | – | – | inactive | inactive | inactive | inactive | inactive | – | – | inactive | inactive | – | – |
| COc1ccc2cc(S(=O)(=O)N[C@H](CC(=O)N[C@H](Cc3ccc(CN4[C@H](C)CCC[C@@H]4C)cc3)C(=O)N(C)C(C)C)c3ccc4c(c3)OCO4)ccc2c1 | 41 µM (active) | inactive | inactive | 43.3 µM (active) | inactive | inactive | – | – | inactive | – | inactive | inactive | 0.794 µM (active) | – | – | inactive | – | – | inactive | – |
| CCOC(=O)C(C)Oc1ccc(Oc2nc3ccc(Cl)cc3o2)cc1 (stereo not drawn) | inactive | inactive | – | inactive | inactive | inactive | – | inactive | inactive | inactive | inactive | inactive | – | – | inactive | inactive | inactive | inactive | inactive | – |
| CCC(=O)OCCC(C)CCC=C(C)C (stereo not drawn) | inactive | inactive | – | inactive | inactive | inactive | – | – | inactive | inactive | inactive | inactive | inactive | inactive | inactive | inactive | inactive | inactive | – | inactive |
| CCCC(C)C(=O)O (stereo not drawn) | inactive | – | inactive | inactive | inactive | inactive | inactive | inactive | inactive | inactive | – | – | inactive | – | inactive | – | inactive | inactive | – | inactive |
| C/C(=C(/OCCOc1ccc(Cl)cc1)c1ccc(Cl)cc1Cl)n1ccnc1 | 13.3 µM (active) | inactive | – | inactive | – | inactive | – | inactive | inactive | inactive | – | inactive | – | inactive | inactive | inactive | inactive | inactive | inactive | inactive |
